GLP1R cytotox: cytotoxic in the GLP-1 receptor inverse agonist counter-screen; HEK293 cAMP-luciferase reporter cells, luminescence, 24 h; Potency, µM (series often up to 38.3 µM), for inactives: at the top dose activity change, negative = inhibition, usual class: inhibitors; actives 0.13% (n = 410,000); AID 624418;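 also: loss of luciferase light is scored as toxicity; % is scaled to controls: 0 for no effect and ±100 for the full control effect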
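Compound-treated cells are incubated 24 hr at 37 deg C under 5% CO2 after a 12 hour attachment period, then luciferase detection reagent is added and luminescence is measured following 12 min at room temperature; lowered signal indicates toxicity.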
GLP-1R agonist: agonists of human GLP-1 receptor; HEK293 GLP-1R CRE-luciferase, luminescence, 4-6 h; cells express a hypersensitive GLP-1R form; P43220; actives 0.007% (n = 380,000); Potency, µM (titrated, usually from 45.6 µM), without a hit: top-dose activation, most hits filed as activators; also: % of control where 0% means no effect
Target sequence (P43220 whole entry, looked up): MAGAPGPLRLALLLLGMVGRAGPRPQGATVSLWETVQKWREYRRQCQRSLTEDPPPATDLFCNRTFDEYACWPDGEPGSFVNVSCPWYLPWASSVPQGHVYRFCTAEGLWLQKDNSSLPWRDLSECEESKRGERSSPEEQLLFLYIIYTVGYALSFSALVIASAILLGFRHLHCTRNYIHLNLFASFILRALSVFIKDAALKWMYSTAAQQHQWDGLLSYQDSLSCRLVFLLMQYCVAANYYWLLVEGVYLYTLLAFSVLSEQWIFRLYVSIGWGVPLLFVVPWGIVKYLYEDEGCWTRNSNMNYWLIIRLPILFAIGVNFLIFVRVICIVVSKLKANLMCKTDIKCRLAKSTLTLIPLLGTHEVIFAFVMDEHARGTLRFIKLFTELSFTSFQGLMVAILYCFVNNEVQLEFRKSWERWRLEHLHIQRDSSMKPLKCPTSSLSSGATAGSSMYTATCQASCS
GLP-1R inv ag: inverse agonists of human GLP-1 receptor | P43220 | HEK293 GLP-1R CRE-luciferase, luminescence, 24 h; GLP-1R form is constitutively active | actives 1.6% (n = 410,000) | Potency, µM (doses to about 38.3 µM), inactives show at the highest dose activity change, negative = inhibition, usual class: inhibitors; also: % is scaled to controls: 0 for no effect and ±100 for the full control effect; nearly all actives have a fitted effect of over 55% in size
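HEK293 cells stably co-expressing constitutively active GLP-1R and a cAMP-responsive luciferase reporter were seeded in DMEM with 10% Nu serum, given compounds after 12 h, and incubated 24 h at 37 deg C. Luminescence was then read.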
PTHR1 agonist: PTHR1 (human) receptor agonism. Q03431. actives 0.075% (n = 410,000). Potency, µM (doses to about 115 µM), for the others: at the top dose activation, most hits filed as activators. HEK293 GP2 PTHR1 cells, GloSensor cAMP luminescence, 1 h. AID 743266; also: nearly all actives have a fitted effect of over 55% in size
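HEK-293-derived GP2 cells expressing PTHR1 and a GloSensor cAMP reporter, 3,000/well, plated overnight, given luciferin plus IBMX (each 0.5 mM as added) for 1 h at 37 °C, then compound for 1 h at 37 °C. Luminescence was read after 15 min at room temperature.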
* hit, by the source's call; i = inactive; ? = inconclusive; . = no result given; [ ] = remark or other dose. Sampled rows, rich in hits. Any-hit rate of the full collection: about 1.7%. Calls follow the shape of the dose curve; as a rule, active = well fitted curve in the direction sought with a large enough effect; inconclusive = small, poorly fitted or top-dose-only effect, or another doubt; inactive = no such curve, though single readings can be large; an effect the other way counts as inactive or inconclusive. Potency is read from the fitted curve at half-maximal effect.

SMILES	GLP1R cytotox	GLP-1R agonist	GLP-1R inv ag	PTHR1 agonist
O=C(CCCn1c2ccccc2c(=O)c2ccccc21)Nc1cccc(Cl)c1	148%	.	6.3µM*	-3%
Cc1ccc(Sc2ncccc2COC(=O)Nc2c(C)cccc2C)cc1	9%	-1%	7.9µM*	-68%
O=C(c1cccc([N+](=O)[O-])c1)N1CCN(C/C=C/c2ccccc2)CC1	?	11%	-22%	-24%
O=C(CN(C(=O)c1ccccc1Cl)C1CCCCC1)Nc1ccc(Cl)c([N+](=O)[O-])c1	-18%	-14%	4µM*	-1%
CC(C)(Oc1ccc(Cl)cc1)C(=O)N(Cc1ccccc1)c1ccccn1	2%	-2%	10µM*	-40%
O=C(NCc1cccc(Cl)c1)c1ccc2c(Cl)c3c(nc2c1)CCCC3	2%	1%	-11%	-38%
O=C(Nc1ccc2snnc2c1)Nc1cccc2ccccc12	?	-17%	10µM*	-18%[57.5 µM]
NC(=O)C1CCN(C(=O)COc2ccc3ccccc3c2Br)CC1	-4%	-6%	4%	-24%
N#Cc1c(F)cccc1N1CCN(Cc2ccc3c(c2)OCO3)CC1	-12%	15%	11µM*	-7%
COc1cc2ccccc2cc1C(=O)NC1CCCC1	-6%	18%	?	-17%
Cc1ccc(C2=CC(c3ccc(Cl)cc3)n3nc(-c4ccc(C)cc4)nc3N2)cc1 (stereo unspecified)	35%	.	2.2µM*	i
Cc1ccc(NC(=O)Cc2ccc(-c3ccccc3)cc2)nc1	-23%	4%	10µM*	-27%
Cc1ccc2c(c1)Oc1ccc([N+](=O)[O-])cc1C(=O)N2	-2%	8%	15%	i
CCc1cccc(CC)c1NC(=O)CN(C)S(=O)(=O)c1ccc2c(c1)n(C)c(=O)c(=O)n2C	7%	.	7%	i
Cc1ccc(-c2ocnc2C(=O)Nc2ccccc2NC(=O)c2ccccn2)cc1	1.1µM*	13%	?	-9%
COc1ccc(C)cc1NC(=O)NCCn1nnc2cc(S(=O)(=O)N(C)C)ccc21	3%	.	-2%	i
COc1ccc(C2c3ccc4ccccc4c3Oc3ncn(CCN(C)C)c(=N)c32)cc1 (stereo unspecified)	?	27%	4µM*	-9%
CN1CCC(OC(c2ccccc2)c2ccc(Cl)cc2)C1 (stereo unspecified)	?	5%	3.2µM*	-9%
CC(C)(C)c1ccc(Oc2cccc(C3CC(=O)C(C4NCCc5ccccc54)C(=O)C3n3cncn3)c2)cc1 (stereo unspecified)	-22%	-5%	6.3µM*	-3%[57.5 µM]
CN1CCCN(C(c2ccccc2)c2ccc(Cl)cc2)CC1 (stereo unspecified)	?	21%	?	-59%
Cc1cc(C)cc(NC(=O)C2CCCN2S(=O)(=O)c2cccc3nsnc23)c1 (stereo unspecified)	-1%	.	4%	i
O=C(CN1CCCCC1)Nc1cccc(Cl)c1	-11%	-1%	10%	-25%
O=C(NCCSCc1ccc(Cl)cc1Cl)c1ccc(CN2CCOCC2)cc1	2%	1%	10µM*	-4%[57.5 µM]
COc1ccc(NCC(O)Cn2c(C)c(C)c3ccccc32)cc1 (stereo unspecified)	-8%	14%	?	-28%
CCc1ccc(NC(=O)C(=O)NCCc2csc(-c3ccc(C(F)(F)F)cc3)n2)cc1	1%	.	2%	12%
SMILES	GLP1R cytotox	GLP-1R agonist	GLP-1R inv ag	PTHR1 agonist
Cc1cc([N+](=O)[O-])ccc1NC(=S)NC(=O)C(c1ccccc1)c1ccccc1	?	-5%	10µM*	-6%
COc1c(Cl)cc(C(=O)Nc2cccc(-c3nc4ccccc4[nH]3)c2)cc1Cl	?	.	7.9µM*	-2%
Cc1ccc(C(=O)N2CCc3cc4c(cc3C2C)OCCCO4)cc1 (stereo unspecified)	-21%	-1%	11µM*	-74%
CCOC(=O)N1CCN(C(=O)c2ccc3c(=O)n(Cc4ccc(Cl)cc4)c(=S)[nH]c3c2)CC1	-17%	1%	2µM*	-13%
CCOC(=O)c1cccc(NC(=O)CC2C(=O)N(c3ccc(Cl)cc3)C(=O)N2C2CCCC2)c1 (stereo unspecified)	-29%	.	13µM*	-54%
O=[N+]([O-])c1cc2ncccc2c2ncccc12	?	2%	3.2µM*	i
COc1ccc(C2C=C(c3ccc(Cl)cc3)Nc3nc(-c4ccc(Cl)cc4)nn32)cc1 (stereo unspecified)	73%	.	?	i
O=C(Cn1cc(SCc2c(F)cccc2Cl)c2ccccc21)N1CCCCCC1	-6%	.	10µM*	-40%
O=C(NCc1ccco1)C(c1ccncc1)N(C(=O)Cc1cccs1)c1ccccc1 (stereo unspecified)	11%	8%	4%	-6%
O=S(=O)(NCCS(=O)(=O)N1CCN(c2cccc(Cl)c2)CC1)c1ccc(F)cc1	2%	.	-4%	-22%
Cc1ccc(S(=O)(=O)NCC(Nc2cccc(Cl)c2)c2ccccc2)cc1 (stereo unspecified)	-28%	-6%	11µM*	-32%
Cc1ccc(NC(=O)c2ccc(Cl)c(S(=O)(=O)N3CCCCCC3)c2)nc1	-15%	14%	7.1µM*	-25%
O=C(N/N=C/c1ccccc1O)NC12CC3CC(CC(C3)C1)C2	-4%	21%	10µM*	-22%
C[C@H](O)[C@@H]1C(=O)N2CCc3c([nH]c4ccccc34)[C@@H]2C[C@@H]1N(C)C(=O)Nc1cc(Cl)cc(Cl)c1	-10%	-6%	10µM*	-31%
Cc1ccc(CNC(=O)c2nnn(Cc3ccc(F)cc3)c2N)cc1	12%	.	-11%	i
COc1cccc(/C=C2\SC(=S)N(CCCC(=O)N3CCCCC3CCO)C2=O)c1 (stereo unspecified)	-28%	-3%	?	-38%
O=C1CCN(CCc2ccccc2)CCN1[C@H](COc1ccccc1)Cc1ccccc1	-17%	-5%	10µM*	-32%
Cc1ccc(C)c(NC(=O)c2cc(S(=O)(=O)N3CCCc4ccccc43)ccc2F)c1	3%	.	?	i
CC(=O)Nc1ccc(C2=NNC(=Nc3cccc(S(=O)(=O)N(C)C)c3)SC2)cc1	?	-4%	?	i
CCc1cccc(C)c1NS(=O)(=O)c1ccc2c(c1)NC(=O)C(C)C(=O)N2 (stereo unspecified)	-16%	.	7%	i
CCCN(CC1CC1)C(=S)NC(=O)c1cc(Br)ccc1Cl	3.2µM*	-4%	-79%	-42%
CCOCCn1c(COc2ccc(C)cc2)nc2ccccc21	0%	9%	7.1µM*	i
O=C(NCc1ccccc1Cl)c1ccc2oc(=O)n(Cc3ccccc3)c2c1	-8%	.	?	i

Compound activity deposited in PubChem by National Center for Advancing Translational Sciences (NCATS).
